The supplement of paper PMC3545927
The other results are listed elsewhere or left out. How many sequences the whole screen found active is unknown.

B1: HC539 (peptide)
chain: CAASLAGTHGAGNASASA
B2: HC2471 (peptide)
chain: CADTPCSAHLAGNASASA
B3: HC493 (peptide)
chain: CALLLTTTQWAGNASASA
B4: HC1924 (peptide)
chain: CATTPCSGSIAGNASASA
B5: HC2366 (peptide)
chain: CAEVPCHMPSAGNASASA
B6: HC1265 (peptide)
chain: CAPSLKATCTAGNASASA
B7: HC1194 (peptide)
chain: CATGPCTPLPAGNASASA
B8: HC658 (peptide)
chain: CADIINGLPVAGNASASA
B9: HC1735 (peptide)
chain: CAMEECSHHLAGNASASA
B10: FS-1626 (peptide)
chain: CAEKERSKRSAGNASASA
B11: FS-232 (peptide)
chain: CAELNRSKKDAGNASASA
B12: FS-94 (peptide)
chain: CASSARNKRSAGNASASA
B13: FS-1568 (peptide)
chain: CASKERSKRSAGNASASA
B14: FS-927 (peptide)
chain: CAELNRSKRSAGNASASA

Target: furin, P09958
Test: furin cleavage Z-score vs untreated control; higher = more cleavage, active = 3.5 or more, inactive = 1 or less, 8 variable residues between constant flanks
Method in brief: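 The cleavage Z-score was derived for purified furin acting on 8-mer peptides held on magnetic beads and fused to a cDNA oligonucleotide. Digests lasted 7.5, 15 or 30 min at 1:10 enzyme:substrate in 50 mM HEPES pH 7.5 with CaCl2 and NaCl. Sequencing counts of released DNA, log-transformed against furin-free reactions, were lowess-adjusted and scaled by median absolute deviation.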

Sequence of furin, P09958 (P09958 whole entry): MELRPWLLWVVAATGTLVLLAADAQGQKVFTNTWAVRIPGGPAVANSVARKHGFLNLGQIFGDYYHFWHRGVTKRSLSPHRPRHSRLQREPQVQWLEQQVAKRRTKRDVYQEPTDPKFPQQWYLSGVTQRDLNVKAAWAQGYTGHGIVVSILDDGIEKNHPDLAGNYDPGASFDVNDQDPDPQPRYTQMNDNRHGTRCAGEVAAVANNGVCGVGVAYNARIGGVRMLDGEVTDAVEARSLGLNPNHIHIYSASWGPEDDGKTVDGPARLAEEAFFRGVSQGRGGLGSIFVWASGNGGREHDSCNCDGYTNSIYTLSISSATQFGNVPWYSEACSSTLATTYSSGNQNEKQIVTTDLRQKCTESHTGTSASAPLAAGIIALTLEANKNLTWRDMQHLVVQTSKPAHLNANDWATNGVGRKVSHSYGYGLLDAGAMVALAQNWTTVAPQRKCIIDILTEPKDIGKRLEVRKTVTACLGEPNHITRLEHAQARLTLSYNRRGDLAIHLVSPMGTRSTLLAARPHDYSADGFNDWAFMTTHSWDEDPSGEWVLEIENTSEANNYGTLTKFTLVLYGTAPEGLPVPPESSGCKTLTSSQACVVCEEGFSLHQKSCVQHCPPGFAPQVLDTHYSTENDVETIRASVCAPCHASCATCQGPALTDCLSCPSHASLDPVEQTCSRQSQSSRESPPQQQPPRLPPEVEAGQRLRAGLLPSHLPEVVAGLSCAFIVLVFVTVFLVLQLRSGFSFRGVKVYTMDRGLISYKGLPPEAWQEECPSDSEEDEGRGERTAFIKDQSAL

Sequence | furin cleavage Z-score (7.5 min) | furin cleavage Z-score (15 min) | furin cleavage Z-score (30 min)
B1 | 0.00941 (inactive) | 3.06 | 1.2
B2 | -1.99 (inactive) | -1.52 (inactive) | -0.796 (inactive)
B3 | -0.815 (inactive) | -0.0284 (inactive) | 0.00617 (inactive)
B4 | -0.658 (inactive) | -0.276 (inactive) | -1.61 (inactive)
B5 | 0.437 (inactive) | 1.57 | 0.743 (inactive)
B6 | 0.563 (inactive) | 1.42 | 0.215 (inactive)
B7 | -0.592 (inactive) | -0.46 (inactive) | 0.602 (inactive)
B8 | -0.191 (inactive) | -0.925 (inactive) | -0.966 (inactive)
B9 | 0.695 (inactive) | -0.107 (inactive) | -0.123 (inactive)
B10 | 9.14 (active) | 7.38 (active) | 7.92 (active)
B11 | 0.785 (inactive) | 0.28 (inactive) | 0.715 (inactive)
B12 | 11.8 (active) | 11.6 (active) | 8.13 (active)
B13 | 12.6 (active) | 10.6 (active) | 9.24 (active)
B14 | 10.6 (active) | 9.86 (active) | 8.24 (active)
